# According to PubChem BioAssay AID493185 (National Center for Advancing Translational Sciences (NCATS), 2011):
# Unmarked numbers belong to inactive results. The source made the active and inactive calls. Calls come from the whole dose curve; as a rule, active = well fitted activation curve with a large enough effect; inconclusive = small, poorly fitted or top-dose-only effect; inactive = no such curve, though single readings can be large or run the other way.
# Assay: Counterscreen for Identifying a Potential Treatment of Ataxia-Telangiectasia: Hit Validation; for activation: 0% is about no effect
# Details: cell-free AlphaLISA/AlphaScreen artifact counterscreen, PBS only, no cells; series mostly up to 76.9 µM; activation: at the top concentration
# Description: NIH Chemical Genomics Center [NCGC]
# NIH Molecular Libraries Probe Centers Network [MLPCN]
# Assay Submitter (PI): Wei Zheng and Yosef Shiloh
# Ataxia-telangiectasia (A-T) is a devastating and progressive disease for which, there is no cure. Although A-T is a multisystem disease, it is stereotyped characterized by its neurological symptoms such as truncal ataxia, due to cerebellar cortical degeneration of the Purkinje and granule cells. Other symptoms of A-T are telangiectasias (dilated blood vessels), primary immunodeficiency, marked sensitivity to ionizing radiation (IR), chromosomal instability and predisposition to cancer.
# The underlying genetic cause of A-T is null mutations in the ATM (A-T mutated) gene. ATM is a nuclear serine/threonine kinase that functions as a master regulator of the cellular responses to double strand breaks (DSBs) in the DNA. Upon activation by DSBs, ATM phosphorylates a plethora of downstream targets, including KAP-1 on […]. KAP-1 phosphorylation occurs shortly in response to DSBs and mediates global chromatin relaxation, which facilitates DSB repair. To screen for small molecules that will compensate for the loss of ATM in cells derived from A-T patients, we monitored KAP-1 phosphorylation as a readout for ATM-like activity using an AlphaLISA assay.
# 3. Library compounds, 23 nl, 76.7 - 0.61uM dilution series final concentration
# 4. Incubation, 60 min, 37C, 5% CO2, 95% humidity
# 6. Incubation, 30 min, 37C, 5% CO2, 95% humidity
# 7. Reagent, 1 ul, Premixed detection reagents and lysis buffer
# 8. Reagent, 1 ul, 0.6% Antifoam A
# 9. Incubation, 6 hr, 25C, 95% humidity
# 10. Readout, EnVision, EnVision plate reader. AlphaScreen 1536-well protocol
# PBS was dispensed into medium-binding white solid-bottom tissue culture treated Kalypsys plates with a Multidrop dispenser. Detection reagent and lysis buffer was 3.75nM Rab-a-pKAP1 antibody bound to 75 ng/ul AlphaScreen SA donor bead, 3.75 nM Biot-M-a-KAP1 antibody bound to AlphaLISA protein A acceptor bead, 0.5x protease inhibitor cocktail and 0.25x PerkinElmer lysis buffer. EnVision protocol for 1536-well AlphaScreen read (30ms excitation, 100ms read), about 10 min/plate. This assay is similar to the primary screen but is without cells. It aims to identify artifacts of the assay platform and unspecific hits.
# Potency is the fitted concentration of half-maximal effect.
Structure (SMILES),activation,Potency
COc1ccc(-c2nn(-c3ccccc3)cc2/C=C/C(=O)O)cc1[N+](=O)[O-],-4.92%,
CC1CCCC(C)N1CCCNC(=O)Cn1ncc2c3ccccc3n(C)c2c1=O (stereo not given),12.8%,
O=C(c1ccc(F)cc1)N1CCC(c2ccccc2)C1 (stereo not given),12.3%,
CCOC(=O)c1ccc(-n2c(C)nc3ccc(Br)cc3c2=O)cc1,-26.9%,
O=C(CNCc1cccs1)Nc1cc(S(=O)(=O)N2CCCC2)ccc1Cl,10.5%,
O=C(Nc1ccccc1Oc1ccccc1)c1cccs1,4.1%,
CC12CCC(C(=O)NNc3ccc([N+](=O)[O-])cc3)(OC1=O)C2(C)C (stereo not given),0%,
CCc1ccc(NC(=O)N[C@H](C(=O)O)C(C)CC)cc1 (stereo not given in full),-7.69%,
COC(=O)c1ccc2[nH]c3cccc(/C(=C/c4ccccc4)c4ccccc4)c3c2c1,4.92%,
O=C(N/N=C/c1cccc2ccccc12)c1cccnc1,0%,
CCCN1C2CCCC1CC(NC(=S)Nc1cccc(C)c1C)C2 (stereo not given),5.38%,
CCCc1ccc(S(=O)(=O)Nc2ccc(C)c(NS(C)(=O)=O)c2)cc1,-12%,
Cc1ccc(-c2noc(CCC(=O)NC3CCN(Cc4ccccc4)CC3)n2)cc1,-3.28%,
CNC(=O)c1ccc(-c2sc3nc(N4CCOCC4)c4c(c3c2N)CC(C)(C)OC4)o1,,46.3 µM (active)
CCC(=O)c1ccc2c(c1)OCCO2,-15.8%,
C=C1CCC[C@]2(C)C[C@H]3OC(=O)C(CN4CCCCC4CO)[C@H]3CC12 (stereo not given in full),-2.46%,
C=C(C)n1c(=O)n(Cc2ccccc2C)c2ccccc21,-0.82%,
O=C(NCc1ccccc1)c1cccnc1Sc1ccccc1,3.76%,
CS(=O)(=O)c1ccc(-c2csc(-c3cccnc3)n2)cc1,8.27%,
S=c1[nH]nc(COc2ccccc2)n1/N=C/c1ccccc1Cl,1.54%,

Structure (SMILES),activation,Potency
Cc1nn(C)c(Cl)c1CN1CCN(C2CCCC2)C(CCO)C1 (stereo not given),-13.5%,
C=Cc1c(C)c2cc3[nH]c(cc4nc(cc5nc(cc1[nH]2)C(C)=C5CCC(=O)O)C(CCC(=O)O)=C4C)c(C)c3C=C,,29.2 µM (active)
O=C(O)c1ccc(-c2nc3ccccc3s2)o1,-3.01%,
O=C(Nc1ccc([N+](=O)[O-])cc1)c1cc2ccccc2nc1Cl,-3.28%,
CC1CC(C)CN(C(=O)COC(=O)c2c[nH]c3ccccc23)C1 (stereo not given),5.38%,
CN(C)C(=O)CN(C)S(=O)(=O)c1ccc(Cl)cc1,9.02%,
COc1ccc(C(CNC(=O)C(Cc2ccccc2)NC(N)=O)N(C)C)cc1 (stereo not given),7.52%,
CC(C)CNS(=O)(=O)c1cc(C(=O)O)c(Cl)cc1Cl,4.51%,
CCN(c1ccccc1)S(=O)(=O)c1ccc(Cl)c(C(=O)N(CC2CCCO2)C2CCS(=O)(=O)C2)c1 (stereo not given),-15.4%,
COc1ccc(-c2nc3n(c2C)Cc2ccccc2-3)cc1,,32.8 µM (active)
CC(Oc1ccccc1)C(=O)Nc1cccc(NC(=O)c2ccco2)c1 (stereo not given),14.3%,
CCn1c2ccccc2c2c3ncc4cccn4c3ccc21,,41.2 µM (active)
COc1ccc(C(=O)/C=C/C(=O)N(CC(=O)NC2CCCCC2)Cc2ccccc2)c(O)c1,3.76%,
CCC(C)N1C(=S)SC(C)(C)C1N(O)C(=O)NC1CCCCC1 (stereo not given),-10.8%,
Cc1nnc(SCC(=O)NC(=O)Nc2ccc3c(c2)OCCO3)n1N,-28.5%,
COC(=O)c1ccncc1C(=O)Nc1ccc(Oc2ncc(C(F)(F)F)cc2Cl)cc1,-5.74%,
Cc1ccc(NC(=O)Nc2cccnc2)cc1NC(=O)Nc1cccnc1,-10.5%,
O=C(Nc1cc(S(=O)(=O)N2CCOCC2)ccc1Cl)c1cc(=O)c2ccccc2o1,2.26%,
CC(C)(CO)NC(=O)c1ccc2c(c1)C(=O)c1ccccc1-2,-6.01%,
CC(O)[C@H]1CNC(=O)C(=O)N1CC1(c2ccccc2)CC1 (stereo not given in full),4.1%,
